Laboratory results: PubChem BioAssay AID504408 (Broad Institute, 2011)
Out of some 300,000 compounds screened, about 5,200 (1.7%) were called active. The entries come from a sample that favours actives as a whole. Values without a mark were called inactive.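 The calls were made as follows: active = mean replicate activation of at least 50% with a set share of replicates each reaching 50%; inconclusive = only one of those two conditions met; inactive = mean below 50% and too few replicates reaching it.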

Assay: HSF-1 activators, primary screen, NIH3T3-HGL cells, MG132 stress, luminescence, single point (AID 504408);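 also: 0% = median of the neutral control wells and 100% = twice that signal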
Details: NIH3T3-HGL HSF-1 luciferase reporter, MG132, 8 h; at 9 µM; hits give high values; 100% = twice DMSO control signal

SMILES | activation
Cn1c(SCC(=O)c2ccccc2)ncc(C(=O)Nc2ccc(F)cc2)c1=O | 9.37%
CC(C)Oc1ccc(S(=O)(=O)N2CCOCC2)cc1NC(=O)C1CSC2(C)CCC(=O)N12 (centres undefined) | 0.413%
S=C(Nc1cccc(Cl)c1)Nc1ccc2c(c1)OCCO2 | 5.58%
S=C(NCc1ccc(Cl)cc1)NC1CCCCC1 | 18.1%
COc1ccc(NC(=O)c2cc(-c3ccc(C)cc3)on2)cc1 | -4.41%
Cc1ccc(SCCC(=O)Nc2cc(C)on2)cc1 | -5.42%
Nc1cccc2c1C(=O)N(Cc1nnc(-c3ccccc3Br)o1)C2=O | 54.8% (active)
CCN(C(=O)CSc1ncnc2c1cnn2-c1ccccc1)C1CCS(=O)(=O)C1 (centres undefined) | -4.69%
Cc1c(C)n2c(SCC(=O)NC3CCCC3)nnc2[nH]c1=O | -15.2%
CCN1C(=O)[C@@H]2[C@@H](c3ccc(-c4ccccc4)cc3)N3CCCC[C@@]3(C(=O)OC)[C@@H]2C1=O | 16.1%
CCC(=O)Nc1ccc2nn(-c3ccc(F)cc3)nc2c1 | 63.6% (active)
COc1ccc(-c2cc(C(=O)N(C)CC(=O)Nc3ccccc3Cl)c3ccccc3n2)cc1OC | -23.1%
COc1ccc(-c2cc(C(=O)NCCCn3ccnc3)no2)cc1 | -2.3%
CC(=O)c1c(C)[nH]c(C(=O)CN2C(=O)NC(C)(C)C2=O)c1C | -22.1%
CCc1noc(C)c1C(=O)Nc1nc(-c2ccccc2)cs1 | 6.16%
Cc1nn(-c2ccccc2)c2sc(C(=O)N(Cc3ccco3)C(C)C(=O)NC(C)(C)C)cc12 (centres undefined) | 91.4% (active)
Clc1ccc(Nc2ccc3ccccc3n2)cc1 | 5.69%
Cc1cc(C)cc(NC(=O)C2CCN(c3nc(C)cc(C)n3)CC2)c1 | 11%
CC(OC(=O)c1ccc(S(=O)(=O)N2CCOCC2)cc1)c1ccccc1 (centres undefined) | 13.9%
CC1(c2ccc(Cl)cc2Cl)NC(=O)N(CC(=O)Nc2cccnc2Cl)C1=O (centres undefined) | -7.46%
CCC(C)c1ccccc1N1CC(C(=O)N2CCN(S(=O)(=O)c3ccc(F)cc3)CC2)CC1=O (centres undefined) | 7.61%
CN(C)CCN(C(=O)CN1C(=O)c2ccccc2C1=O)c1nc2cc3c(cc2s1)OCCO3 | 16%
O=C(CN1C(=O)NC2(CCCC2)C1=O)OCCOc1ccc(F)cc1 | 3.21%
COc1ccc(NC(=O)CN(C)C(=O)c2cc(-c3ccc(C)o3)nc3ccccc23)cc1 | 19.7%
Cc1onc(C(=O)Nc2ccc3c(c2)OCO3)c1[N+](=O)[O-] | 10.2%

SMILES | activation
Cc1cc(C)n2nc(C(=O)OCC(=O)N(CCC#N)c3ccc(F)cc3)nc2n1 | 12.7%
CCOC(=O)/C(C#N)=C/c1ccc(N2CCN(Cc3ccccc3)CC2)cc1 | -3.55%
COc1ccc(C2CC(c3cccs3)=NN2c2nc(C)c(C(C)=O)s2)cc1OC (centres undefined) | 149% (active)
Cc1ccc(S(=O)(=O)NC(C)C(=O)NCc2ccc(Cl)cc2)cc1 (centres undefined) | 0.844%
CC(=O)Nc1ccc(NC(=O)C(C)OC(=O)C2CC(=O)N(CCc3ccccc3)C2)cc1 (centres undefined) | -21.8%
Clc1ccc(-c2ncc3ccccn23)c(Cl)c1 | 69.3% (active)
Cc1ccc2nc(-c3ccc(Br)cc3)cn2c1 | -34.2%
CCOc1ccc(/C=C/C(=O)N(CC)CC(=O)NCc2cccs2)cc1OC | -14%
O=C(O)c1cc(Cl)c(Cl)cc1C(=O)Nc1cccc2ncccc12 | 56.4% (active)
Cc1ccc(/C=C/C(=O)Nc2ccc([N+](=O)[O-])c(NC(=O)/C=C/c3ccc(C)o3)c2)o1 | 73% (active)
OC(c1nc2ccccc2[nH]1)C(O)C(O)C(O)c1nc2ccccc2[nH]1 (centres undefined) | 1.21%
Cc1ccc(-c2cc(=O)[nH]c(NCc3ccccc3)n2)cc1 | 11.6%
COc1cccc(C2Nc3cccc4cccc(c34)N2)c1 | 1.58%
COc1ccc(N2CCN(C(=O)c3ccc4c(Cl)c5c(nc4c3)CCCC5)CC2)cc1 | -1.04%
Cc1cccc(NC(=S)NC(=O)c2ccc(Br)o2)c1 | 78.6% (active)
Cc1nnc(N/N=C/c2cccs2)[nH]c1=O | -4.02%
COc1ccc2[nH]cc(/C=C(/C#N)S(=O)(=O)c3ccccc3)c2c1 | 0.918%
Cc1ccc2cc(C)c(N3CCN(c4ccc(F)cc4)CC3)nc2c1 | 5.08%
O=C(NNC(=O)c1cc2c(s1)CCCC2)c1ccccc1 | 5.42%
Cc1ccc(S(=O)(=O)N2CCN(C(=O)Cc3sc(C)nc3-c3ccc(F)cc3)CC2)c(C)c1 | 5.21%
CC(Oc1ccc(Cl)cc1)C(=O)OCC(=O)Nc1ncc(Cl)cc1Cl (centres undefined) | 83.9% (active)
CCOc1ccc(S(=O)(=O)Nc2ccc(C(=O)NCCCN3CCCC3=O)cc2)cc1 | 4.33%
CCOc1ccc(S(=O)(=O)N2CCN(C(=S)NCC3CCCO3)CC2)cc1 (centres undefined) | -5.36%
CC1CCCCC1NC(=O)c1cc(=O)[nH]c2ccccc12 (centres undefined) | 1.85%
Cc1ccc(NC(=O)CN2C(=O)NC(C)(c3ccc(Cl)cc3)C2=O)c(Br)c1 (centres undefined) | 78.5% (active)

SMILES | activation
CCOC(=O)C/C(C)=N\Nc1ccc([N+](=O)[O-])cc1[N+](=O)[O-] | 1.63%
C/C(=N\Nc1nc2ccccc2[nH]1)c1cccs1 | 106% (active)
COc1ccccc1CNS(=O)(=O)c1cc2c3c(c1)CCC(=O)N3CCC2 | 14.6%
Cc1ccc(C2(C)NC(=O)N(CC(=O)Nc3ccccc3C(=O)N3CCCCC3)C2=O)cc1 (centres undefined) | 20.7%
O=C(CSc1nc2ccc([N+](=O)[O-])cc2[nH]1)c1ccc(Cl)cc1 | 9.88%
CCOC(=O)c1ccc(CS(=O)c2ccc(Cl)cc2)o1 (centres undefined) | 8.33%
COc1ccc(-c2cnc(SCCNC(=O)c3ccc4c(c3)OCO4)[nH]2)cc1 | 9.08%
COc1ccc(C(=O)N2CC3(C)CC2CC(C)(C)C3)cc1OC (centres undefined) | -7.35%
Cc1cccc(NC(=O)NC(=S)NC(=O)c2ccccc2)c1 | 13.9%
CCOc1ccc(S(=O)(=O)NCCSc2ccccc2)cc1 | 61.2% (active)
COc1ccc(-c2nnc3ccc(SCc4ccccc4)nn23)cc1 | 16%
COc1ccc(C2CC(c3ccc([N+](=O)[O-])cc3)=NN2C(C)=O)cc1 (centres undefined) | 22%
COc1ccc(C2=NN(C(=O)CSc3nc(=O)n4ccc(C)cc4n3)C(c3ccc(C)cc3)C2)cc1 (centres undefined) | 9.37%
COC(=O)c1ccc(COc2ccc(C#N)cc2)o1 | 10.5%
Cc1ccc(Cn2c(C)nc3c(c2=O)c2nc4ccccc4nc2n3Cc2ccco2)cc1 | 100% (active)
O=C(CSc1nc2[nH]ncc2c(=O)[nH]1)Nc1ccc(F)cc1 | -14.4%
O=C(Nc1ccc2c(c1)CCC2)c1ccc(Br)s1 | 71% (active)
COc1ccc(C(=O)Nc2ccccc2C(=O)NCc2ccco2)cc1 | 10.2%
CN(Cc1c(F)cccc1Cl)C(=O)CNC(=O)c1ccc2c(c1)OCO2 | -4.62%
COc1ccc(C2=NN(C(C)=O)C(c3ccccc3)C2)cc1 (centres undefined) | 21.6%
Cc1cccc(C(=O)NCc2nnc(SC(C)C(=O)Nc3nnc(C)s3)n2C)c1 (centres undefined) | -1.45%
Fc1ccc(CSc2nnc(-c3cc4c(s3)-c3ccccc3CC4)o2)cc1 | 21.9%
CC(=O)NC(Cc1c[nH]c2ccccc12)C(=O)NCCc1ccccc1 (centres undefined) | -11.2%
O=C1CCCN1C(=O)COc1ccc([N+](=O)[O-])cc1 | -3.27%
O=C(N/N=C/c1ccc([N+](=O)[O-])o1)c1cn(-c2ccccc2)nc1-c1ccc(F)cc1 | 3.06%

SMILES | activation
CC(=NCc1ccco1)c1c(C(F)(F)F)[nH]n(-c2nc3ccccc3s2)c1=O | -45.7%
Cc1ccccc1Nc1nnc(C)c(=O)[nH]1 | 54.6% (active)
COc1ccc(C2=NN(C(=O)c3cccnc3)C(c3ccccc3)C2)cc1 (centres undefined) | 4.6%
c1ccc(CN=C2Nc3ccccc3CS2)nc1 | 58% (active)
Cc1onc(NC(=O)c2ccc([N+](=O)[O-])o2)c1Br | 52.4% (active)
O=C(Cc1ccc(Br)cc1)NCCc1ccccc1 | 18.4%
O=C(COC(=O)c1ccccn1)NNC(=O)c1ccc([N+](=O)[O-])cc1 | 5.44%
Cc1csc(NC(=O)c2ccc(C)s2)n1 | -3.76%
O=C(NC(=S)N1CCCCC1c1cccnc1)c1ccccc1 (centres undefined) | 4.49%
CC(=O)Nc1ccc(NC(=O)CSC2=NS(=O)(=O)c3ccccc3N2)cc1 | -10.3%
O=C(OCC(=O)N1CCCC1=O)c1cc(S(=O)(=O)N2CCOCC2)ccc1Cl | -4.42%
O=[N+]([O-])C(=c1ccc2c(c1)N1C3=C(CCCC3)CC3CCCCC31N=2)[N+](=O)[O-] (centres undefined) | 74.2% (active)
CCCCC(=O)Nc1cc(C)c2c(=O)oc3ccccc3c2n1 | 6.46%
COc1ccc(CC(=O)N/N=C/c2cc([N+](=O)[O-])cc(Br)c2O)cc1 | -6.91%
COc1cc2ccccc2cc1C(=O)Nc1nc(C)c(C(C)=O)s1 | 23.8%
c1cnc(Nc2nc(-c3ccc4ccccc4c3)cs2)nc1 | 38.8%
Cc1ccc(OCC(=O)Nc2nnc(-c3ccco3)s2)cc1 | 2.22%
Cc1ccc2nc(SCC(=O)NC3CCCC3)[nH]c2c1 | 7.63%
COn1c(-c2ccc(Cl)cc2Cl)nc2ncccc21 | 22.3%
COc1ccc(-n2c(SCC(=O)NCc3ccco3)nnc2-c2c[nH]c3ccccc23)cc1 | 7.75%
COc1ccc(S(=O)(=O)N2CCCCC2)cc1NC(=O)C1CC(=O)N(c2ccc3c(c2)OCCO3)C1 (centres undefined) | 1.34%
c1c2c(cc3sc(N4CCCCC4)nc13)OCCO2 | -56.8%
O=C(CNC(=O)c1ccccc1Br)NCCSc1ccc(Br)cc1 | 8.99%
O=[N+]([O-])c1ccc(S(=O)(=O)Nc2cccc(-c3ccc(N4CCCC4)nn3)c2)cc1 | -7.69%
